# A selection: hits, their analogues and other compounds. The true share with any hit is near 3.5%.
# GPR151 activ = activators of human GPR151; Q8TDV0; PathHunter beta-arrestin GPR151 cells, luminescence; activation, % at 11.2 µM; 650,000 tested, 1% active; AID 1508602; in the data active means activation above about 4.9%;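 further: 0% = median of compound wells and 100% = cells with positive control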
# MITF inh = inhibitors of human MITF; 650,000 tested, 0.91% active; inhibition, % at 2.6 µM; AlphaScreen MITF homodimerization, bead proximity signal; in the data active means inhibition above about 50%;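 further: 0% = vehicle wells with protein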
# Target sequence (O75030 whole entry, looked up): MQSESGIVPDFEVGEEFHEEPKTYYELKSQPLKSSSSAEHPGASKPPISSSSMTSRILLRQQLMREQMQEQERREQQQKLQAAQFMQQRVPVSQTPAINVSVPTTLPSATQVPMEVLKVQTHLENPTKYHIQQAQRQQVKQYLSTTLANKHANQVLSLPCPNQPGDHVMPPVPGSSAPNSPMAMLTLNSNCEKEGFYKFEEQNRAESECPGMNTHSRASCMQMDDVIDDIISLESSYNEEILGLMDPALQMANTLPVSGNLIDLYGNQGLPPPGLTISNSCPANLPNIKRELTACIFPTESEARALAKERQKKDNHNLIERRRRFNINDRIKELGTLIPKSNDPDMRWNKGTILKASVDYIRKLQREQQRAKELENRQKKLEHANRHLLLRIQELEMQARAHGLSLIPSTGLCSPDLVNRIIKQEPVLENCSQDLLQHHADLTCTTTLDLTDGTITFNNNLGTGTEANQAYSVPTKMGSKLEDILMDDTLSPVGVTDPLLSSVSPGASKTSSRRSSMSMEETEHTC
# TEAD-YAP block = TEAD-YAP interaction inhibition | HEK-TIYL cells, TEAD-Gal4/YAP UAS-luciferase luminescence | inhibition, % at 9.12 µM | 640,000 tested, 1.4% active; in the data active means inhibition above about 32%;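 further: 0% = median of test compound wells and 100% = reference inhibitor wells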
# FBW7 act = activators of human E3 ligase FBW7; AlphaScreen FBW7–phospho-cyclin E peptide binding, activator screen; 650,000 tested, 0.13% active; Q969H0; normalized activity (activation), % at 26.1 µM; in the data active means normalized activity above about 1.9%;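 further: purified mutant Fbw7 with reduced substrate affinity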
# GPR151 conf act = human GPR151 activation, confirmation screen; AID 1508609; shares compounds with GPR151 activ; activation, % at 11.2 µM; 6,700 tested, under 10 active; GPR151 PathHunter beta-arrestin cells, luminescence, 90 min; % of EA-reagent control over plate median;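 active means mean percent activation across replicates above the confirmation screen cutoff of 4.91%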
# GPR119 counter = activates human GPR119 in a GPR151 counter-screen; shares compounds with GPR151 activ; GPR119 PathHunter beta-arrestin cells, luminescence, 90 min; 0 = compound-well median, 100 = enzyme-acceptor control; activation, % at 11.2 µM; 6,700 tested, 0.3% active;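 active means mean percent activation in the counterscreen above 29.09%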;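 further: counterscreen on off-target GPR119 to flag nonselective hits from the GPR151 activator screen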
# * = called active by the depositor; nt = no result shown.
SMILES,GPR151 activ,MITF inh,TEAD-YAP block,FBW7 act,GPR151 conf act,GPR119 counter
CCOc1cc(C=C(C#N)C#N)ccc1OC(=O)c1cccs1,11.8*,-2.6,17.7,-0.2,0.4,4.0
Cc1ccc(Cl)cc1NC(=O)c1c(-c2c(Cl)cccc2Cl)noc1C,6.0*,15.8,3.6,0.5,-0.4,2.2
CCOc1ccc(CC(=O)NCCn2ccc3ccccc32)cc1,0.7,-1.7,-7.8,0.1,nt,nt
O=C(NC12CC3CC(CC(C3)C1)C2)c1ccc(NS(=O)(=O)c2ccccc2)cc1,1.5,-14.1,-5.7,0.0,nt,nt
COc1cc(/C=C(/C(=O)OCC(N)=O)c2ccc(-c3ccccc3)cc2)cc(OC)c1OC,5.1*,7.0,0.9,-0.2,-0.3,-6.9
CC1CN(C(=S)NC(=O)C(C)(C)C)CC(C)O1 (stereo not given),7.3*,-4.0,-2.0,-0.1,0.7,-4.7
Clc1cccc(CN2CCN(c3nc4nonc4nc3NC3CC3)CC2)c1,11.4*,-5.8,5.6,-0.1,-0.7,-8.2
COc1ccc([N+](=O)[O-])cc1NC(=O)c1sc2ncnc(N3CCC(C)CC3)c2c1C,12.5*,-2.4,-1.2,0.1,0.1,5.8
O=C(Nc1cccc(-c2nc3ccccc3s2)c1)c1ccccc1,1.7,12.5,2.6,0.2,nt,nt
CC12C=CC(=O)C=C1CC[C@@H]1[C@@H]2C(=O)CC2(C)[C@H]1CC[C@]2(O)C(=O)CO (stereo not given in full),0.2,3.7,nt,-0.1,nt,nt
O=S(=O)(Nc1cccc(-c2ccc3nncn3n2)c1)c1cccc(C(F)(F)F)c1,-1.1,16.4,-8.1,0.2,nt,nt
CN(Cc1ccccc1)C(=O)CSc1nc2ccsc2c(=O)n1Cc1ccccc1,-1.0,2.5,1.9,0.1,nt,nt
CCCCCCOc1ccc(C(=O)Nc2nc3ccccc3s2)cc1,-0.1,9.4,6.6,-0.1,nt,nt
CCN(CC)CCOC(=O)c1ccc(NC(=O)Cn2ncc3c2-c2ccccc2OC3)cc1,-0.1,11.3,-0.8,0.1,nt,nt
O=C(CCC(=O)N1CCN(c2ccccc2)CC1)N1CCN(c2ccccc2)CC1,-0.5,14.7,6.7,0.2,nt,nt
O=C(NCc1ccc2c(c1)OCO2)C1CC2CCCN2C12C(=O)Nc1ccccc12 (stereo not given),5.1*,-7.6,3.5,-0.1,0.4,2.9
CCCCOc1ccc(NC(=O)C(=O)NC(C)C)cc1,5.6*,-11.9,7.4,-0.2,0.5,0.2
CCCCOC(=O)c1cccc(NC(=S)NC(=O)c2cc(OC)c(OC)c(OC)c2)c1,5.1*,6.0,-8.3,-0.1,0.0,0.1
CN1C(=O)c2ccc(C(=O)c3cccc([N+](=O)[O-])c3)cc2C1=O,1.6,-4.3,3.3,0.1,nt,nt
COc1cccc(CN(CCN(C)C)C(=O)c2cnc3cc(-c4cn[nH]c4)ccn23)c1,-1.7,-4.0,-10.2,-0.1,nt,nt
COc1cc(Nc2nc(-c3ccc(C(N)=O)cc3)ncc2C)cc(OC)c1OC,0.9,8.2,9.3,-0.3,nt,nt
CC(=O)Nc1ccc(NC(=O)c2cccc(-c3ccc(C(N)=O)cc3)n2)cc1,12.6*,5.2,5.2,-0.2,0.3,-6.4
CCN(CC)c1ccc(NC(=O)/C=C\C(=O)O)cc1,16.0*,34.0,11.4,-0.1,-0.7,-7.3
Cc1cccc(-c2cc(C(=O)NCCN3CCOCC3)c3ccccc3n2)c1,-0.5,12.2,16.7,0.2,nt,nt
Cc1cc(NCC2CCCO2)nc(Nc2ccc(N3CCOCC3)cc2)n1 (stereo not given),4.9*,3.6,19.9,-0.1,-0.4,-6.6
SMILES,GPR151 activ,MITF inh,TEAD-YAP block,FBW7 act,GPR151 conf act,GPR119 counter
COc1cc(-c2cnc3ccc(NCc4cccs4)nn23)cc(OC)c1OC,1.0,-2.1,-10.4,-0.1,nt,nt
CCOc1ccc(C(=O)N2CCC(c3ncncc3-c3ccncc3)CC2)o1,18.2*,-3.3,-9.0,-0.1,0.9,10.8
COc1ccc(-c2nc(C)c(CCNC(=O)c3cccc(OC)c3)s2)cc1,0.6,1.2,-14.5,0.1,nt,nt
CCN(CC)c1nc(C)c([N+](=O)[O-])c(C)c1C(N)=O,6.5*,-15.7,-11.5,0.1,0.0,2.2
O=C(Nc1ccc(S(=O)(=O)Nc2nccs2)cc1)C(c1ccccc1)c1ccccc1,5.5*,8.5,0.4,0.1,0.2,0.0
CCNC(=O)N1c2ccc(OCC)cc2C(C)=CC1(C)C,4.4,10.0,-2.5,0.0,nt,nt
COc1ccccc1Nc1nc2nonc2nc1Nc1cccc(Br)c1,0.2,2.4,21.0,-0.3,nt,nt
CC(=O)N1CCOc2cc(S(=O)(=O)N3CCC(Cc4ccccc4)CC3)c(C)cc21,5.0*,-2.4,0.3,-0.1,0.4,2.5
COc1ccc(/C=N/NC(=O)C2CC(=O)N(c3ccc(Br)cc3)C2)cc1 (stereo not given),0.2,12.0,11.6,0.0,nt,nt
CN(C(=O)Cc1ccccc1)N(C)C(=O)Cc1ccccc1,5.0*,-2.8,-4.2,0.0,-0.3,9.2
c1cncc(CNc2nc(NCc3cccnc3)c3ncn(-c4ccsc4)c3n2)c1,-0.4,4.9,-16.4,0.3,nt,nt
O=C(CCc1ccccc1)NNC(=O)c1ccccc1I,0.8,6.2,3.4,0.1,nt,nt
CCOC(=O)c1[nH]c(C)c(C(=O)OCc2nc3ccc(Cl)cc3n2CCO)c1C,6.3*,-2.2,56.4*,-0.1,0.8,-2.5
COC(=O)c1ccc(C2C3=C(CC(C)(C)CC3=O)N(c3cccc(C(F)(F)F)c3)C3=C2C(=O)CC(C)(C)C3)cc1,6.8*,2.1,7.7,0.0,0.5,-3.7
O=C(CN1C(=O)c2ccccc2C1=O)Nn1c(-c2cccc(Cl)c2)nc2ccccc2c1=O,6.7*,19.2,-10.2,1.3,-0.2,13.4
C=CCOc1ccc(/C=C2/C(=O)ON=C2C)cc1Br,0.1,12.4,-11.4,0.1,nt,nt
CCOC(=O)N1CCN(C(=O)CSc2ccc(-c3cccnc3)nn2)CC1,4.9*,6.8,9.1,0.9,0.7,6.0
Cc1cccc(NC(=O)C(=O)NC2CCCCC2)c1,5.5*,0.2,-27.1,0.1,-2.6,-20.9
COC(CN1C(=O)C(=O)/C(=C(/O)c2ccccc2)C1c1cccnc1)OC (stereo not given),5.9*,0.0,4.4,-0.1,0.8,4.4
O=C(NC(=S)NNc1ccccc1)c1cc2ccccc2oc1=O,5.5*,16.9,8.3,0.1,0.7,13.1
COc1ccc2c(CNCCc3ccccc3)c(C(=O)O)n(Cc3ccc(F)cc3)c2c1,-2.2,12.9,15.1,0.5,nt,nt
O=Cc1ccc(OCC(=O)Nc2ccc(F)cc2)c(Br)c1,-1.5,6.5,-9.1,0.1,nt,nt
C=CCNC(=O)c1cc(-c2ccc3c(c2)OCO3)on1,-0.9,-0.3,-16.0,-0.1,nt,nt

# Bioassay records deposited in PubChem by The Scripps Research Institute Molecular Screening Center.
